# Rows were chosen to be rich in hits. Some 3.6% of all compounds tested hit in one or more screens of this group.
# Rango dissoc inh: inhibitors of RanGTP-induced Rango-importin beta complex dissociation | O95149+P62826 | Biochemical FRET Rango-importin beta, RanGTP-induced dissociation | Potency, µM (series often up to 46.1 µM) | 340,000 compounds, 0.071% hits; calls by dose curve; note: nearly all actives have a fitted effect of over 45% in size
#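 Compounds preincubate 5 min with complex of recombinant Rango and importin beta in PBS with 1 mM DTT. Ran (0.6 uM) loaded with 2 mM GTP plus 0.2 uM RCC1 starts dissociation; FRET is recorded 45 min later.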
# KAT2A inh: blocks human GCN5L2 histone acetyltransferase. Potency, µM (highest dose often 58.9 µM), usual class: inhibitors. AID 504327. 390,000 compounds, 0.21% hits. GCN5L2 HAT assay, ThioGlo1 CoA-SH fluorescence
#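 Enzyme at 20nM final was mixed with library compounds for 15 min at room temperature. Peptide H3(1-25) at 75uM, acetyl-CoA at 70uM and ThioGlo1 at 50uM were then added. Plates were read immediately and after 20 min (Ex340nm/Em540nm).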
# PLK1 PBD block: PLK1 (human) polo-box domain binding inhibition; Plk1 PBD binding of FITC phosphopeptide, fluorescence polarization; Potency, µM, most hits filed as inhibitors; 360,000 compounds, 2.8% hits; AID 720504; note: series mostly up to about 57 µM; nearly all actives have a fitted effect of over 65% in size
# Rango complex inh: prevents formation of the Rango-importin beta complex; Rango CFP/YFP FRET sensor + importin beta, 45 min; Potency, µM (series often up to 92.2 µM); 340,000 compounds, 0.031% hits; calls by dose curve; note: nearly all actives have a fitted effect of over 15% in size
#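 FRET biosensor Rango (snurportin 1 IBB between N-terminal EYFP and C-terminal Cerulean), 50 nM in PBS/1 mM DTT/0.02% Tween-20/0.1% BSA, preincubated 5 min RT with compound; 0.125 microM importin beta added, 45 min RT, CFP/YFP FRET ratio read.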
# VDR inhibitor: inhibitors of human vitamin D receptor | Potency, µM, most hits filed as inhibitors | AID 504847 | VDR-SRC2-3 peptide fluorescence polarization, 2 h | 400,000 compounds, 0.93% hits | P11473
#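 FP read-out; VDR + SRC2-3 coactivator peptide; 23 nl compound by pintool; 2 h RT incubation; reagents held at 4 deg C, protected from light.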
# PI5P4Ka inh: PI5P4K alpha (human) kinase inhibition; P48426; PI5P4Kalpha enzyme, ADP-Glo luminescence, 60 min; active compounds read low; max response, %; 330,000 compounds, 1.2% hits; active = max response of -50% or lower; inconclusive = between -30% and -50%; inactive = -30% or higher; note: value at the top dose of about 77 µM
# Target sequence (P48426 whole entry, looked up): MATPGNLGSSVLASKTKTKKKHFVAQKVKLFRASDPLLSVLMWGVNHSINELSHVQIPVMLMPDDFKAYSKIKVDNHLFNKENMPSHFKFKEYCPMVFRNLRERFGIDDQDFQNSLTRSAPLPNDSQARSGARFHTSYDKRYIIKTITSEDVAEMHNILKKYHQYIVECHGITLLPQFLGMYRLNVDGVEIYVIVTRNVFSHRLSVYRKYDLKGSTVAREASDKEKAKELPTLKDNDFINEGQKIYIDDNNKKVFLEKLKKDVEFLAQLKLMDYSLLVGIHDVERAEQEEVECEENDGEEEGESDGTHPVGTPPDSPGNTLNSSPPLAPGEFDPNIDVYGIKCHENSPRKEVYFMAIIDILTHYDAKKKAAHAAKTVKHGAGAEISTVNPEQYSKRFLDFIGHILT
#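 qHTS, 1536-well: enzyme/substrate mix, compound by pin tool, 5 microM ATP final; RT 60 min; ADP-Glo reagents 1 (45 min) then 2 (30 min); luminescence.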
# Numbers stand for hits; 0 = inactive; ? = inconclusive; - = not tested or not shown. Unless noted, calls come from the whole dose curve; as a rule, active = well fitted curve in the direction sought with a large enough effect; inconclusive = small, poorly fitted or top-dose-only effect, or another doubt; inactive = no such curve, though single readings can be large; an effect the other way counts as inactive or inconclusive.
SMILES,Rango dissoc inh,KAT2A inh,PLK1 PBD block,Rango complex inh,VDR inhibitor,PI5P4Ka inh
CCc1cc2c(cc3c(=O)n(CC(=O)NCc4cc(Br)ccc4OC)ncn32)s1,-,0,-,-,0,-
CCc1c(C(C)S(=O)(=O)c2ccc(C)cc2)[nH]c(=O)n1-c1ccc(OC(F)(F)F)cc1 (stereo not drawn),0,0,27µM,0,0,0
CCCOc1ccc(/C=C/C(=O)Nc2ccc([N+](=O)[O-])cc2)cc1,0,0,0,0,0,0
O=C(CSc1nc(-c2ccccc2)no1)N1CCCCC1,-,0,-,-,0,-
Oc1ccc(CNc2ccccc2)c2cccnc12,0,0,7.52µM,0,?,-55.2
O=C1NC(=S)NC(=O)C1=Cc1ccccc1C(=O)O,0,-,24µM,0,?,-73
O=S(=O)(NCc1csc(-c2ccccc2)n1)c1ccccc1,-,0,-,-,0,-
Cc1ccc(NC(=O)CN2C(=O)N/C(=C/c3cccn3-c3ccc(C(=O)O)cc3)C2=O)cc1,0,?,10.6µM,?,0,-87.1
Cc1cnc(NC(=O)Nc2ccc(OCc3ccccc3)cc2)c(Br)c1,0,0,29.9µM,0,0,0
O=C(/C=C/c1ccncc1)c1ccc(NC(=O)c2ccccc2F)cc1,0,0,0,?,32µM,0
Cc1cccc(-n2cc(CN3CCCN(C=O)CC3)c(-c3cccc(F)c3)n2)c1,0,0,0,0,0,0
CCCNc1cc(=S)nc(N)[nH]1,0,0,18.9µM,0,0,0
COC(=O)CNC(=O)C1Cc2ccccc2CN1S(=O)(=O)c1ccc(F)cc1 (stereo not drawn),0,0,0,0,0,0
O=C(NCCc1ccc(Cl)cc1)c1ccc2c(c1)N(Cc1ccccc1)C(=O)CS2,-,0,-,-,0,-
O=C1OC(CN2CCOCC2)CN1N=Cc1ccc([N+](=O)[O-])o1 (stereo not drawn),?,0,0,?,0,0
CC(=O)c1cc(-c2ccccc2)n(CC(=O)N2CCC(N3CCCCC3)CC2)c1C,0,0,0,0,0,0
CC(=O)NS(=O)(=O)c1cccnc1Nc1ccc(Cl)c(Cl)c1,0,0,9.5µM,0,0,?
Cc1cccc(COc2ccc(/C=N/NC(=O)c3nnn(-c4nonc4N)c3C)cc2)c1,0,0,21µM,0,?,0
O=c1c2cccnc2n(-c2ccccc2)n1Cc1c(Cl)cccc1Cl,0,0,0,0,0,0
COc1cccc(-c2ccc3ncnc(NCc4cccc(F)c4)c3c2)c1,-,0,-,-,-,-
CCCc1ccccc1OCCNC(C)=O,0,0,3.36µM,0,?,?
O=S(=O)(CCN(CCS(=O)(=O)C(F)(F)F)CC1CCCO1)C(F)(F)F (stereo not drawn),0,0,26.7µM,0,?,-
CC1=CC(=O)c2c(O)ccc(O)c2C1=O,-,13µM,-,-,-,-
Cn1c(=O)c2sccc2n2c(CCC(=O)N3CCN(c4ccc(F)cc4)CC3)nnc12,-,0,-,-,0,-
CN(CCCN1c2ccccc2CCc2ccccc21)CC(=O)c1ccc(Cl)cc1,-,0,-,-,40µM,-
SMILES,Rango dissoc inh,KAT2A inh,PLK1 PBD block,Rango complex inh,VDR inhibitor,PI5P4Ka inh
Cc1nn(C)c(NC(=O)c2ccc(Cl)cc2)c1Cl,0,0,0,0,0,0
CC(C)C[C@H](NC(=O)[C@H](Cc1ccccc1)NC(=O)CNC(=O)[C@H](CCC(=O)O)NC(=O)[C@H](CCCNC(=N)N)NC(=O)[C@H](C)NC(=O)[C@H](C)NC(=O)[C@@H](N)CC(=O)O)C(=O)N[C@@H](CC(=O)O)C(=O)N[C@H](C(=O)N[C@@H](CC(C)C)C(=O)N[C@H](C(=O)N[C@H](C(=O)N[C@@H](CC(C)C)C(=O)N[C@@H](Cc1cnc[nH]1)C(=O)N[C@@H](CCCNC(=N)N)C(=O)N[C@@H](C)C(=O)NCC(=O)N[C@@H](C)C(=O)N[C@@H](CCCNC(=N)N)C(=O)O)C(C)C)C(C)C)[C@@H](C)O,-,0,-,-,0,-
CCCCC[C@H](O)/C=C/C=C\C/C=C\C=C\[C@@H](O)CCCC(=O)O,-,-,-,-,0,-
C#CCOc1c(Br)cc(/C=C2/C(=O)ON=C2C)cc1OC,0,0,2.7µM,0,?,0
Cc1nonc1C(=O)N1CCCC(N2CCN(c3ccc(F)cc3)CC2)C1 (stereo not drawn),0,0,0,0,0,0
Cc1ccc(NC2=Nc3ccccc3N3C2=Nc2c(c(C)nn2-c2ccccc2)C3c2ccc(O)c(O)c2)cc1 (stereo not drawn),?,0,0,?,0,-75
Cc1ccc2oc(-c3cccc(NC(=O)c4sc5c([N+](=O)[O-])cccc5c4Cl)c3)nc2c1,-,0,-,-,0,-
Cc1ccc(NC(=O)CCC(=O)c2ccc(F)cc2)cc1Cl,0,0,0,0,0,0
CC(c1ccccc1)N1C(=O)/C(=C/c2ccncc2)SC1=S (stereo not drawn),?,0,0,0,45µM,0
O=C(O)CCC(=O)Nc1ccc(F)cc1,0,0,0,0,0,0
COc1ccc(S(=O)(=O)Nc2cccc3ccccc23)cc1,-,-,-,-,0,-
C=CCNS(=O)(=O)c1cccc2cc(C(=O)O)c(O)cc12,?,?,0,?,0,-57.0
CCOC(=O)c1ccc(N2CCN(c3ccccc3F)CC2)c(NC(=O)Nc2ccc(Cl)c(Cl)c2)c1,-,0,-,-,0,-
Cc1ccc(S(=O)(=O)Nc2nc(C)c(NC(=O)Nc3ccc(Cl)cc3Cl)s2)cc1,0,0,21.2µM,0,0,0
COc1cccc(NC(=O)c2sc3ncn(CC(=O)N4CCN(c5ccccn5)CC4)c(=O)c3c2C)c1,0,0,13µM,0,25µM,0
Nc1nc(=S)ss1,0,-,23.8µM,0,?,0
Cc1cccc(-c2noc(-c3ccc(NCc4cccnc4)c([N+](=O)[O-])c3)n2)c1,-,0,-,-,0,-
S=C(c1ccc(-c2ccc(Cl)cc2Cl)o1)N1CCCCC1,0,0,0,0,0,0
CC(C)N(CCCNC(=O)CC1Oc2ccccc2NC1=O)Cc1ccccc1 (stereo not drawn),0,0,27µM,0,0,0
CC1(C)O[C@@H]2C[C@H]3[C@@H]4CCC5=CC(=O)C=C[C@]5(C)[C@H]4C(O)C[C@]3(C)[C@]2(C(=O)CO)O1 (stereo partly drawn),-,0,-,-,0,-
Cc1cccc(C)c1NC(=S)N(CCN1CCCCCC1)Cc1ccco1,0,0,0,0,0,0
CCCCOCc1cc(CN2CCN(c3cccc(Cl)c3)CC2)c(O)c2ncccc12,-,20µM,-,-,0,-
CC1(C)OC2C(CO)OC(n3cnc4c(=S)nc(N)[nH]c43)C2O1 (stereo not drawn),-,-,?,-,-,0
Cc1ccc(NS(=O)(=O)c2ccc3c(c2)CC(=O)N3)c(C)c1,0,25.1µM,0,0,0,0
C=CCOc1c(OC)cc(/C=N/Nc2cccc(C(=O)O)c2)c(Br)c1Br,0,0,30µM,0,?,0
CCOCCCNC(=O)C(c1ccccc1)N(Cc1cccs1)C(=O)c1ccc(NC(C)=O)cc1 (stereo not drawn),-,0,-,-,0,-
COc1ccccc1NC(=O)CN1CCN(c2ccc(F)cc2)CC1,0,-,23.8µM,0,?,0
C=CCn1c(C)csc1=Nc1ccccc1C,0,0,29.9µM,0,0,0
CC(=O)Nc1ccc2c(c1)C(=O)c1ccccc1C2=O,0,0,0,0,0,0
CN(C)c1ccc(-c2c(C3C4C=CCCC4(C)C(=O)N3Cc3ccccc3)ccc3ccccc23)cc1 (stereo not drawn),-,-,-,-,0,-

# Screens (PubChem)
